Assay results: PubChem BioAssay (Tox21)
Results filed as inconclusive are left out. A number with no mark means an inactive call. Calls of active or inactive are those of the source. The call rests on the fitted dose curve; in most records, active means well fitted activation curve with a large enough effect in the repeat runs; inconclusive means weak or mixed curves; inactive means flat fitted curve, though single readings scatter.

Assay: A CellTox Green Cytotoxicity Assay to monitor cytotoxicity in HepG2 cells - 8 hour (AID 1224890); further: nearly all actives have a fitted effect of over 45% in size
Conditions: CellTox Green fluorescence; series mostly up to 76.8 µM; cytotoxicity increase: at the top concentration
Source text: National Center for Advancing Translational Sciences [NCATS]
NIH Chemical Genomics Center [NCGC]
U.S. Environmental Protection Agency [EPA]
National Institutes of Environmental Health Sciences [NIEHS]
National Toxicology Program [NTP]
Cell-based models are critical for drug discovery. Determining the natural cytotoxic effects resulting from test compounds is an essential research activity. A CellTox Green Cytotoxicity Assay to monitor cytotoxicity in real time of continues cell culture during 40 hours of the compound treatment was used to screen Tox21 10K library compounds in HepG2 cells. CellTox Green Cytotoxicity Assay is a nonlytic, homogeneous, biofluorescent method to measure cytotoxicity in cell culture after experimental manipulation. The assay system uses a proprietary asymmetric cyanine dye that is excluded from viable cells but preferentially stains the dead cell's DNA. […] Viable cells produce no appreciable increases in fluorescence. Therefore, the fluorescence signal produced by the binding interaction with dead cell DNA is proportional to cytotoxicity.
The mixture of HepG2 cell suspension and reagents were dispensed at 600cells/6 ul/well in 1536-well tissue culture treated black solid bottom plates using a Multidrop dispenser. After the assay plates were incubated at a 37 C/5% CO2 incubator for 5 hours, 23 nL of compounds dissolved in DMSO, positive and negative controls was transferred to the assay plate by a pintool work station. The plates were incubated at 37 C for 40 hours. The fluorescence intensity were measured at 0h, 8h, 16h, 24h, 32h and 40h time points using ViewLux plate reader during compound treatment.
On the % scale 0 is the no-effect control and ±100 the full control effect.

Row | SMILES | Potency | cytotoxicity increase
1 | C[C@H]1CCCC(=O)CCC/C=C/c2cc(O)cc(O)c2C(=O)O1 | inactive | –
2 | CCOC(=O)c1ncn2c1CN(C)C(=O)c1c(I)cccc1-2 | – | -2.57% [at 35.3 µM]
3 | CCSC(=O)Cl | – | 0.71%
4 | CC(C)[C@]12CC(=O)[C@H](C)[C@H]1C2 | – | 1.1%
5 | Clc1cc2c(cc1Cl)Oc1cc(Cl)c(Cl)cc1O2 | – | -6.05% [at 0.29 µM]
6 | O=C1C2CC=CCC2C(=O)N1SC(Cl)(Cl)Cl (stereo not given) | – | 8.09%
7 | COC[C@@H](NC(C)=O)C(=O)NCc1ccccc1 | – | -10.6% [at 35.3 µM]
8 | CCC(C)(C#N)N=NC(C)(C#N)CC (stereo not given) | – | -19.2%
9 | CC[C@@H](CO)NC(=O)[C@@H]1C=C2c3cccc4[nH]cc(c34)C[C@H]2N(C)C1 | – | 1.01% [at 35.3 µM]
10 | O=c1[nH]oc2c1CCNC2 | – | 2.1% [at 35.3 µM]
11 | C=CC(=O)OCCN(C)C | – | -4.8%
12 | O=C1CC(=O)NC(=O)N1 | – | 0.212%
13 | OP(O)c1ccccc1 | – | -6.12%
14 | Cc1cc(OC(=O)N(C)C)nn1C(=O)N(C)C | – | -9.61%
15 | CN(CCO)CCO | – | 0.64%
16 | CCNc1nc(NCC)nc(SC)n1 | – | -7.81%
17 | CCC(CC)(CNC(=O)CCCO)c1cccc(OC)c1 | – | -8.97% [at 35.3 µM]
18 | CC[C@H](O)C(C[C@H](C)N(C)C)(c1ccccc1)c1ccccc1 | – | -1.6%
19 | CC1=C2[C@H]3OC(=O)[C@@H](C)[C@@H]3CC[C@@]2(C)C=CC1=O | – | -7.96% [at 35.3 µM]
20 | CC(Cc1ccccc1)NCCn1cnc2c1c(=O)n(C)c(=O)n2C (stereo not given) | – | -12.4%

Row | SMILES | Potency | cytotoxicity increase
21 | O=C(O)CBr | – | -1.82%
22 | CC(C)(C)C(=O)C(Cl)Cl | – | -5.91%
23 | C=C1CC[C@@]2(O)[C@H]3Cc4ccc(O)c5c4[C@@]2(CCN3CC2CC2)[C@H]1O5 | – | -1.08% [at 35.3 µM]
24 | Cl/C=C/CCl | – | -0.765%
25 | NNC(N)=O | – | -2.52%
26 | CCCCS(=O)(=O)Cl | – | -2.08%
27 | Nc1c(Cl)c(F)nc(OCC(=O)O)c1Cl | – | -2.82%
28 | O=S1(=O)OCCO1 | – | -0.184%
29 | Cc1ccc(-c2nc3ccc(C)cn3c2CC(=O)N(C)C)cc1 | – | 0.787% [at 35.3 µM]
30 | C/C=C/CC#N | – | -2.59%
31 | COc1cc(CC(C)N)cc(OC)c1OC (stereo not given) | – | -2.24%
32 | C=C(Cl)CSC(=S)N(CC)CC | – | -9.66%
33 | O=C(CCl)NCO | – | -5.15%
34 | [P]#[In] | – | -4.37%
35 | O=[N+]([O-])c1cccc(CCl)c1 | – | -2.28%
36 | COc1ccc(CN2CCNCC2)c(OC)c1OC | – | -12.2% [at 35.3 µM]
37 | CC(Cc1ccccc1)NCCCCl (stereo not given) | – | -2.39% [at 35.3 µM]
38 | CCOC(=O)C(SP(=S)(OC)OC)c1ccccc1 (stereo not given) | – | -4.79%
39 | CCC(=O)OC1(c2ccccc2)CCN(C)CC1 | – | -0.195%
40 | O=C(Cl)OCc1ccccc1 | – | -5.12%
